Source: PubChem
ERAP1 HTS inh: inhibitors of human ERAP1 aminopeptidase; AID 652197; actives 0.15% (n = 340,000); inhibition, % at 10.7 µM; Q9NZ08; recombinant ERAP1, Leu-AMC fluorescence, 60 min;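 active = mean replicate inhibition of at least 30%, or all replicates individually reaching that 30% level; inactive = mean below 30% and not every replicate reaching it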;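 also: 0% = neutral control wells and 100% = L-leucinethiol positive control wells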
FGF22 binding: FGF22 (human) thermal shift binding; recombinant FGF22 thermal shift, SYPRO orange fluorescence; percent of sucrose octasulfate shift, DMSO zero; activity (Tm shift, normalised), % at 9.99 µM; AID 651658; actives 1.5% (n = 340,000);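 active = mean Tm shift, scaled 0 neutral to 100 positive control, at about 1.3% or above, every replicate too, limit read from the data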
Target sequence (Q9HCT0 whole entry, looked up): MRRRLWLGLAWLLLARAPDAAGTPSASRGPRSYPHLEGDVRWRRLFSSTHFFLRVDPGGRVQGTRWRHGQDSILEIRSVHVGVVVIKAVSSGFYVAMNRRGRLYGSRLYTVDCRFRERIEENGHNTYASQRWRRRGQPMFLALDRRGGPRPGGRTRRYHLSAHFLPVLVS
INS-1E GSIS act: primary screen for activators of insulin secretion dependent on glucose, INS-1E cells, GLuc reporter luminescence; INS-1E GLuc reporter insulin secretion, 2-3 h; activation, % at 16.6 µM; actives 0.61% (n = 370,000);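 active = lowest replicate activation of at least 40%, so every replicate reaches that level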;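 also: 0% = median of neutral control wells and 100% = median of IBMX positive control wells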
CASP6 VEID inh: inhibitors of human caspase-6 | P55212 | purified caspase-6, Z-VEID-R110 cleavage fluorescence | inhibition, % at 12.5 µM | actives 0.53% (n = 350,000);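 active = mean inhibition across replicates at least about 35%, with every replicate also reaching that limit, limit read from the data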;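 also: 0% = median of neutral control wells and 100% = no fluorescence left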
Target sequence (P55212 24-179 limits assumed): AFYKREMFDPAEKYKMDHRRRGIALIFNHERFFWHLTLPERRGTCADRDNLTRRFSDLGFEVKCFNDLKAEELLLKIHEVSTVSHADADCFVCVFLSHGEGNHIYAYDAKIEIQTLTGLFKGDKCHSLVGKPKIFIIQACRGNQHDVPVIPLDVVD
Target sequence (P55212 194-293 limits assumed): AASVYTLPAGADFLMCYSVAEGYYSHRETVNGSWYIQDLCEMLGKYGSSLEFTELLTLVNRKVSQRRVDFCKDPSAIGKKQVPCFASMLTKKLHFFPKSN
SIRT5 inh: sirtuin-5 (human) deacylase inhibition | Q9NXA8 | Purified SirT5, succinyl-peptide AMC, trypsin-coupled fluorescence | inhibition, % at 15 µM | actives 1.1% (n = 330,000) | AID 652115; in the data active = inhibition above about 15%
The depositor's hits bear a star; . = no result shown; ! = not active in a repeat. Compounds with a hit are over-represented: about 3.3% of the library has one in this group of screens.

SMILES | ERAP1 HTS inh | FGF22 binding | INS-1E GSIS act | CASP6 VEID inh | SIRT5 inh
COc1ccc(COC[B-](F)(F)F)cc1 | 0.6 | 0.3 | 44.4* | -1.1 | 1.4
CCCc1nc(N)sc1C(=O)OCC | . | . | 112.1* | . | .
C=CCSc1nnc(NC(=O)c2cn(CC)c3nc(C)ccc3c2=O)s1 | -4.3 | 0.1 | 7.4 | -1.3 | 19.9*
O=C(O)CSc1cc(C(=O)c2ccccc2O)cn2c(=O)c3c4c(sc3nc12)CCCC4 | 3.1 | -0.1 | -1.7 | 18.0 | 37.3*
CC(=O)N(C)C[C@@H]1Oc2ncc(/C=C/c3ccccc3)cc2C(=O)N([C@H](C)CO)C[C@@H]1C | 0.3 | -0.2 | 11.5 | 1.8 | -14.1
Cc1ccc2c(c1)c1nnc(SCC(=O)Nc3ccccc3C(F)(F)F)nc1n2CC(=O)O | -1.0 | 0.4 | -2.6 | -0.7 | 1.4
CN(C)C(=O)c1ccc(-c2ccc(C3[C@@H]4CN(C(=O)Cc5ccccc5)C[C@H]3N4)cc2)cc1 (some centres not stated) | -0.7 | . | 2.8 | 0.4 | 17.0*!
O=[N+]([O-])c1ccc2nc(-c3ccncc3)[nH]c2c1 | 3.2 | 0.0 | -5.9 | -0.9 | 0.1
O=C(N[C@@H]1CC[C@@H](CCNS(=O)(=O)c2ccccc2Cl)O[C@H]1CO)c1ccc(F)cc1 | -3.2 | -0.2 | -4.5 | 3.9 | 3.9
CCCN1[C@@H]2c3ccc(C4=CCCCC4)c(=O)n3C[C@H]1[C@H](CO)[C@H]2C(=O)NCC | 0.8 | -0.1 | -7.2 | 1.0 | -7.4
COc1ccc(C2CCCN2C(=O)Nc2ccc(C)c(C)c2)cc1OC (configuration not stated) | -6.1 | -0.1 | -14.2 | 3.5 | 15.8*
CN(CC(=O)Nc1ccc(OC(F)(F)F)cc1)C(=O)c1ccccc1SCC(=O)N1CCCC1 | -1.1 | -0.2 | -43.0 | 80.6* | -0.9
Cn1cnc2nc(Cl)nc(Cl)c21 | 0.5 | 0.0 | -19.6 | 0.2 | 3.8
Cc1ccc(CN2CCC(n3nccc3NC(=O)CCOc3ccccc3)CC2)o1 | -4.4 | 0.5 | 24.1 | -4.5 | -2.2
O=C(NC1CCCCC1)N1CC(=O)N2[C@H](CO)[C@H](c3ccc(/C=C/c4ccccc4)cc3)[C@H]2C1 | 0.3 | . | -21.5 | 3.3 | 6.1
CCC(=O)N1C[C@H](C)[C@@H](OC)CN(C)C(=O)c2cc(NC(=O)CC(F)(F)F)ccc2OC[C@H]1C | 0.8 | 0.1 | 14.4 | 0.3 | 0.4
CC(C)NC(=O)N(C)C[C@H]1Oc2ccc(NS(=O)(=O)c3cccs3)cc2CC(=O)N([C@H](C)CO)C[C@@H]1C | 3.1 | 0.1 | -0.1 | 1.4 | -1.5
Cc1ccc(NCC(=O)N/N=C/c2ccncc2)cc1 | -0.3 | -0.1 | 20.2 | 0.0 | 4.0
C[C@H]1CN([C@@H](C)CO)C(=O)c2cc(NC(=O)Nc3ccc4c(c3)OCO4)ccc2O[C@H]1CN(C)C(=O)Nc1ccc2c(c1)OCO2 | -0.4 | -0.6 | 0.1 | -4.3 | 16.4*
O=[N+]([O-])c1ccc(-c2nc(Nc3ccc(O)cc3)c3ccccc3n2)cc1 | -1.1 | -0.5 | -7.8 | 0.3 | -4.7
O=C(NCc1cc(C(F)(F)F)cc(C(F)(F)F)c1)C1CC(c2ccc(C(F)(F)F)cc2)=NO1 (configuration not stated) | 8.3 | 41.2* | -4.6 | 1.5 | -3.2
NC(=O)CC[C@H](NC(=O)c1ccc(F)cc1)C(=O)N1CCN(Cc2ccc3c(c2)OCO3)CC1 | 0.3 | 43.1* | . | -5.3 | .
C[C@H](CO)N1C[C@H](C)[C@@H](CN(C)S(=O)(=O)c2cccs2)Oc2ncc(C#CCC3CCCC3)cc2C1=O | . | -0.1 | 10.6 | . | 13.0
COCC(=O)Nc1ccc2c(c1)[C@@H]1C[C@H](CC(=O)N3CCOCC3)O[C@H](CO)[C@@H]1O2 | 2.4 | -0.3 | 8.7 | 1.7 | 1.3
O=C(CCNc1n[nH]c(=O)[nH]c1=O)N/N=C/c1ccccc1Br | 2.8 | 43.6* | 5.0 | 0.2 | 0.9
SMILES | ERAP1 HTS inh | FGF22 binding | INS-1E GSIS act | CASP6 VEID inh | SIRT5 inh
CO[C@@H]1CN(C)C(=O)c2ccc(NC(=O)C3CC3)cc2OC[C@@H](C)N(CCC(F)(F)F)C[C@@H]1C | 2.9 | -0.1 | -12.8 | 4.5 | -0.1
COC(=O)CN1C(=O)COc2ccc(S(=O)(=O)N3CCCC3)cc21 | -2.5 | -0.1 | 11.9 | 0.3 | -3.3
O=C(N[C@@H]1CC[C@H](CCNS(=O)(=O)c2ccccc2)O[C@H]1CO)c1cnccn1 | -1.4 | -0.3 | -4.8 | 0.4 | 27.7*
CNC[C@@H]1Oc2ncc(-c3cccc(C(=O)N(C)C)c3)cc2C(=O)N([C@@H](C)CO)C[C@H]1C | 0.1 | 0.1 | 24.0 | -5.1 | 2.9
CNC[C@H]1OCCCC[C@H](C)Oc2ccc(NS(=O)(=O)c3ccc(Cl)cc3)cc2C(=O)N([C@H](C)CO)C[C@@H]1C | . | . | 11.5 | . | .
C[C@]12CC[C@H](O)CC1=CCC1C2CC[C@@]2(C)C1CC[C@@H]2NC(=O)[C@@H](N)Cc1ccccc1 (some centres not stated) | 3.9 | -0.1 | . | 2.7 | 3.4
O=C(c1ccc(F)cc1)N1CC(=O)N2[C@@H](CO)[C@H](c3ccc(C#CCC4CCCC4)cc3)[C@@H]2C1 | . | -0.4 | 1.8 | . | 15.6*
CCC(=O)N(C)C[C@H]1Oc2cc(C#C[C@@H](C)O)ccc2S(=O)(=O)N([C@H](C)CO)C[C@@H]1C | . | . | -6.0 | . | .
O=[N+]([O-])c1cc(S(=O)(=O)N2CCCC2)ccc1N/N=C/c1cccs1 | . | . | 47.9* | . | .
CS(=O)(=O)c1ccc(C(=O)OCC(=O)NC(=O)C2CCCCC2)cc1[N+](=O)[O-] | 2.0 | 0.3 | 2.5 | 25.3 | -1.5
C[C@@H]1CN([C@@H](C)CO)S(=O)(=O)c2ccc(-c3cccc(F)c3)cc2O[C@@H]1CN(C)S(=O)(=O)c1ccc(F)cc1 | 0.7 | 0.0 | -3.9 | -0.6 | 16.6*
CCOc1ccccc1NC(=O)c1cc(C(=O)c2cc(Br)ccc2O)coc1=N | 2.3 | 44.6* | -7.9 | 0.3 | 0.1
CCn1c(/C=C/c2cc[n+](C)cc2)nc2ccccc21 | 59.0* | 0.1 | 4.5 | -13.3 | -3.4
COc1ccccc1-c1nn2c(-c3ccco3)nnc2s1 | 1.4 | 0.0 | 8.8 | 3.3 | -3.4
NS(=O)(=O)c1ccc(N/N=C/c2ccc(O)cc2O)c([N+](=O)[O-])c1 | . | -0.2 | 10.6 | 1.1 | 14.4
CC(=O)c1cccc(NC(=O)COC(=O)c2ccc(S(C)(=O)=O)c([N+](=O)[O-])c2)c1 | -1.9 | 0.0 | 48.0* | 15.4 | -1.0
O=C1CC(N2CCN(c3ccccc3)CC2)C(=O)N1c1cccc(Cl)c1 (configuration not stated) | -0.9 | -0.2 | 4.9 | 1.3 | 0.4
C=CCON/C(CCC)=C1\C(=O)C(C(=O)OC)C(C)(C)CC1=NC (configuration not stated) | -6.5 | 44.1* | 6.2 | -1.8 | -1.2
C[C@@H]1CN([C@H](C)CO)C(=O)Cc2cc(NS(=O)(=O)c3ccc(F)cc3)ccc2O[C@H]1CN(C)CC1CCCCC1 | 0.7 | -0.3 | -9.8 | 2.4 | 23.2*
CC1(C)CC(=O)C(N=Nc2ccc(F)cc2)=C(O)C1 | 0.3 | 0.2 | . | -0.7 | 29.8*
NC(=S)Nc1cccc2[nH]ncc12 | -4.8 | 0.0 | 2.9 | -0.5 | 0.7
O=C(c1ccccc1)c1sc(N2CCOCC2)nc1-c1ccccc1 | 0.4 | 44.0* | 37.2 | 0.3 | 3.7
Cc1cc(OC(=O)c2ccc(S(=O)(=O)N3CCCC3)cc2)c([N+](=O)[O-])c(=O)[nH]1 | 1.6 | 42.9* | 6.6 | 1.6 | 0.4
COc1ccc(S(=O)(=O)Nc2ccc3c(c2)C(=O)N([C@H](C)CO)C[C@@H](C)[C@@H](CN(C)C(=O)Nc2ccccc2)OCCCC[C@@H](C)O3)cc1 | . | 0.0 | -21.1 | . | .
COCC(=O)Nc1ccc2c(c1)[C@@H]1C[C@H](CC(=O)NCc3ccc(Cl)cc3)O[C@@H](CO)[C@@H]1O2 | . | 0.1 | 2.6 | . | .
